Where “and” joins values, the source holds several entries; their conditions need not be identical. Identical values can stand only once. Inconclusive results are not listed. A call without a number means that no potency is given here. Some compounds were tested as several samples or in several runs, with calls that do not always agree. Calls of active or inactive are those of the source. Calls come from the whole dose curve; as a rule, active = well fitted inhibition curve with a large enough effect; inconclusive = small, poorly fitted or top-dose-only effect; inactive = no such curve, though single readings can be large or run the other way.
These compounds were tested against Cytochrome P450 2C19 (Homo sapiens) (UniProt P33261) (assay: qHTS Assay for Inhibitors and Substrates of Cytochrome P450 2C19 (AID 899; note: nearly all actives have a fitted effect of over 60% in size)). Conditions: recombinant CYP2C19, luciferin-H EGE luminescence; series mostly up to 57.1 µM.
Experimental: NIH Molecular Libraries Screening Centers Network [MLSCN]
NIH Chemical Genomics Center [NCGC]
The P450 gene superfamily is involved in the metabolism and clearance of xenobiotics. This assay used human CYP2C19 to measure the hydroxylation of ethylene glycol ester of 6' deoxyluciferin (Luciferin-H EGE; […]) to luciferin. The luciferin is then measured by luminescence after the addition of a luciferase detection reagent. Luciferin-H EGE concentration in the assay was equal to its KM for CYP2C19. Inhibitors and some substrates limit the production of luciferin, and decrease measured luminescence.
NCGC Assay Protocol Summary:
Two uL of enzyme and substrate mix (final concentrations: 5nM CYP2C19, 10uM Luciferin-H EGE, 50mM KPO4) were dispensed into a white, solid bottom 1536-well microtiter plate. 23nL of compound was transferred by a pin tool. The plate was incubated at 37C for 10 min. Two uL of an NADPH regeneration solution (Promega supplied reagent) was dispensed and the reaction was allowed to continue for 60 min at 37C. Then the reaction was stopped by reconstituted luciferin detection buffer. After another 20 min of incubation the plate was read on the ViewLux (Perkin Elmer) at 60 sec exposure and 2x2 binning. This protocol was carried out with Promega-Glo reagents and further information can be found at http://www.promega.com/tbs/tb325/tb325.pdf. Data were normalized to the to AC100 inhibition (57uM ketoconazole).
Keywords: P450, CYP2C19, Luciferase, MLSMR, MLSCN, NIH Roadmap, qHTS, NCGC
Potency is the fitted concentration of half-maximal effect.

Cytochrome P450 2C19 (Homo sapiens), sequence (P33261 whole entry, looked up): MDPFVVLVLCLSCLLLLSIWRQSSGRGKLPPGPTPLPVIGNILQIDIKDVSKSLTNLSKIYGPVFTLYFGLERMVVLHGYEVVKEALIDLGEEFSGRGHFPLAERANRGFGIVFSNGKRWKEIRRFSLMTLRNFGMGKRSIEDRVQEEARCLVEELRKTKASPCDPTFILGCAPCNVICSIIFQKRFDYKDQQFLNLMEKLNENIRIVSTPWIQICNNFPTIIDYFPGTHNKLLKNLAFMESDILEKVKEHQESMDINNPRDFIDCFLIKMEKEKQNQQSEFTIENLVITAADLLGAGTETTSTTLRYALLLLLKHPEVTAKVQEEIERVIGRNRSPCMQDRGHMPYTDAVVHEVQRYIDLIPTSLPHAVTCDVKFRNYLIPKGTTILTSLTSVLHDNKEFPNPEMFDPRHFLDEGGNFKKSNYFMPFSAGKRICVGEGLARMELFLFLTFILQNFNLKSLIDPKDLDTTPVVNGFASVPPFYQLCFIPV

Row | Compound | Potency | outcome
1 | Cc1c(OCC(F)(F)F)ccnc1CS(=O)c1nc2ccccc2[nH]1 (centres undefined) | 1.26 µM (active) | –
2 | O=C1c2ccccc2-c2n[nH]c3cccc1c23 | inactive | –
3 | O=C(NCCO[N+](=O)[O-])c1cccnc1 | 3.98 µM (active) | –
4 | CCc1nc(N)nc(N)c1-c1ccc(Cl)cc1 | – | inactive
5 | O=C(O)c1cccnc1Nc1cccc(C(F)(F)F)c1 | inactive | –
6 | CC1(C)NC(=O)N(c2ccc([N+](=O)[O-])c(C(F)(F)F)c2)C1=O | 7.94 µM (active) and 126 nM (active) and 251 nM (active) | –
7 | CC(=O)Nc1ccc(O)cc1 | – | inactive
8 | CCCc1cc(=O)[nH]c(=S)[nH]1 | inactive | –
9 | C[C@H](Cc1ccc(O)c(O)c1)[C@@H](C)Cc1ccc(O)c(O)c1 | 6.31 µM (active) | –
10 | Cc1nc2n(c(=O)c1CCN1CCC(c3noc4cc(F)ccc34)CC1)CCCC2 | – | inactive
11 | O=c1c(O)c(-c2ccc(O)cc2O)oc2cc(O)cc(O)c12 | inactive | –
12 | Oc1ccc(-c2nc(-c3ccc(F)cc3)c(-c3ccncc3)[nH]2)cc1 | 0.794 µM (active) | –
13 | Cc1cccc(C#Cc2ccccc2)n1 | inactive and 7.94 µM (active) | –
14 | O=C(CCc1ccc(O)cc1)c1c(O)cc(O)cc1O | 3.98 µM (active) | –
